High-throughput results: PubChem, National Center for Advancing Translational Sciences (NCATS)
Many of the other results were omitted from the sample, so hits are more common in it than they were.
Giardia FBPA inh: qHTS Assay for Inhibitors of Fructose-1,6-bisphosphate Aldolase from Giardia Lamblia | A8B2U2 | purified Giardia FBPA | Potency, µM (highest dose often 59.6 µM), without a hit: at the highest dose activity, negative = inhibition, usual class: inhibitors | hit rate 0.71% among 290,000; also: potency is read from the fitted curve at half-maximal effect; % is scaled to controls: 0 for no effect and ±100 for the full control effect; nearly all actives have a fitted effect of over 55% in size
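Giardia FBPA (40 nM reagent) was preincubated 10 min at RT with compound (up to 57.5 uM final), then substrate plus GAPDH/TPI/NAD/arsenate coupling system with diaphorase/resazurin was added; resorufin fluorescence (525/598 nm) was read after 20 min.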
Shiga inhibitor: A qHTS for Small Molecule Inhibitors of Shiga Toxin | Vero cells, Shiga toxin protein synthesis inhibition reporter | inhibition, % at 38.7 µM | hit rate 9.2% among 290,000 | AID 2315, 2010; in the data active = inhibition mostly above about 28%, no sharp cut-off; inactive = mostly below about 43%; also: 0% is about no effect
TbPYK inhibitor: qHTS of Trypanosoma Brucei Inhibitors | hit rate 0.12% among 410,000 | AID 624173, 2012 | pyruvate kinase (Trypanosoma brucei), Q57TT1 | Potency, µM (series often up to 76.8 µM), without a hit: at the highest dose activity, negative = inhibition, most hits filed as inhibitors | TbPYK enzyme, Kinase-Glo Plus ATP luminescence, 45 min; also: potency is read from the fitted curve at half-maximal effect; % is scaled to controls: 0 for no effect and ±100 for the full control effect; nearly all actives have a fitted effect of over 50% in size
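ADP (130 uM final) triggers the TbPYK reaction after compound addition; incubation is 45 min at room temperature. Kinase-Glo Plus is then added and luminescence imaged. Normalized data are fitted to concentration-effect curves.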
LmPK inh: qHTS Assay for Inhibitors of Leishmania Mexicana Pyruvate Kinase (LmPK) | hit rate 0.37% among 290,000 | purified LmPK, Kinase-Glo ATP luminescence, 1 h | Q27686 | Potency, µM (doses to about 57.5 µM), for inactives: at the top dose activity change, negative = inhibition, most hits filed as inhibitors; also: potency is read from the fitted curve at half-maximal effect; % is scaled to controls: 0 for no effect and ±100 for the full control effect
Target sequence (Q27686 whole entry, looked up): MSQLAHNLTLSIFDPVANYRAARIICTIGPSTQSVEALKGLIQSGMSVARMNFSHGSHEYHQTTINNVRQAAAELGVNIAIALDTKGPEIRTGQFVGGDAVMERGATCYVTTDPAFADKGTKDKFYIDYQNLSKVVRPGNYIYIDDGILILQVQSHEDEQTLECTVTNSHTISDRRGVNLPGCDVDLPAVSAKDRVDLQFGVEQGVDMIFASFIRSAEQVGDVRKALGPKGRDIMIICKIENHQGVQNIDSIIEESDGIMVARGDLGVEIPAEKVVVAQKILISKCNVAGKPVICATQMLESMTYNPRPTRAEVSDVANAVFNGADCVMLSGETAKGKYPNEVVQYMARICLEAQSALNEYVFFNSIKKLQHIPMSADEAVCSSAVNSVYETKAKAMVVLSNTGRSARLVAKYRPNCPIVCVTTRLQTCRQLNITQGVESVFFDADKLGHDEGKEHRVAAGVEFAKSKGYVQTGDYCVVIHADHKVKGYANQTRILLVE
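Kinase-Glo luminescence read after 1 h RT reaction of 0.1 nM LmPK with 0.5 mM PEP and 0.1 mM ADP. Activity scaled between uninhibited and enzyme-free controls.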
Sm TGR inh: qHTS Assay for the Inhibitors of Schistosoma Mansoni Peroxiredoxins | Schistosoma mansoni thioredoxin glutathione reductase (TGR), Q962Y6 | purified TGR, DTNB reduction, TNB absorbance 405 nm | Potency, µM (series often up to 114 µM), inactives show at the top dose activity change, negative = inhibition, most hits filed as inhibitors | hit rate 3% among 360,000; also: potency is read from the fitted curve at half-maximal effect; % is scaled to controls: 0 for no effect and ±100 for the full control effect; nearly all actives have a fitted effect of over 60% in size
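First, TGR (20 nM dispensed) and NADPH were mixed with compound. Second, a 15 min room-temperature incubation followed. Third, further NADPH and then DTNB were added to start the reaction. Finally, TNB absorbance was monitored kinetically.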
Cycloheximide cs: Cycloheximide Counterscreen for Small Molecule Inhibitors of Shiga Toxin. AID 2314, 2010. hit rate 12% among 300,000. max response, %. cell reporter, cycloheximide protein synthesis inhibition counterscreen; in the data active = max response mostly above about 13%, no sharp cut-off; inactive = mostly below about 14%; also: read at 38.3 µM for the half of the compounds with a filed dose; 0% is about no effect
The depositor's hits bear a star; ? = inconclusive; . = no result shown; + = active, no number; [ ] = another dose, or the depositor's remark. Unless noted, calls follow the shape of the dose curve; as a rule, active = well fitted curve in the direction sought with a large enough effect; inconclusive = small, poorly fitted or top-dose-only effect, or another doubt; inactive = no such curve, though single readings can be large; an effect the other way counts as inactive or inconclusive.

SMILES	Giardia FBPA inh	Shiga inhibitor	TbPYK inhibitor	LmPK inh	Sm TGR inh	Cycloheximide cs
Cc1ncc(CO)c(CNc2ccc(-c3nc4ccccc4[nH]3)cc2)c1O	8%	28	0%	0%	-17%	16*
O=C(NCCc1ccc(Cl)cc1)Nc1ccc(Cl)cc1	1%	43*	-18%	-1%	11%	13
COc1ccc(NC(=O)C2CCC(CNS(=O)(=O)c3ccc4c(c3)C(C)(C)C(=O)N4C)CC2)cc1 (stereo not drawn)	.	.	-1%	.	0%	.
CC(OC(=O)c1cccs1)C(=O)NC1CCCCC1C (stereo not drawn)	.	.	10%	.	-12%	.
CCOc1ccc(S(=O)(=O)N(CC(=O)N2CCc3ccccc32)Cc2ccco2)cc1	-3%	83*	-1%	-3%	0%	31*
Cc1ccc(OC/C(=N\O)C(C)(C)C)c([N+](=O)[O-])c1	-8%	75*	-6%	9%	7%	34*
COc1ccc(Nc2nc(-c3sc(C)nc3C)cs2)cc1	-2%	14	-1%	5%	-21%	13*
CCc1ccc(NC(=O)N(C2CCC(C)CC2)C2CCN(C(C)=O)CC2)cc1 (stereo not drawn)	-20%	67*	-11%	-3%	-9%	31*
O=C(CSc1cccc[n+]1[O-])Nc1ccc2c(c1)OCCO2	1%	25	-3%	12%	5%	16*
COc1ccc(CCNc2ncnc3c2nnn3C)cc1OC	.	.	6%	.	4%	.
Cc1cccc(-c2noc(CNC(=O)c3ccco3)n2)c1	-5%	29	-12%	1%	-10%	2
CCNC(=O)c1nn(-c2ccccc2C)nc1CO	.	.	3%	.	3%	.
Brc1ccc(-c2noc(-c3ccccn3)n2)o1	9%	81*	-15%	?	-4%	45*
O=C(CC(Nc1ccc(F)cc1)C(=O)O)c1ccccc1 (stereo not drawn)	-13%	41*	-21%	-30%	1.8µM*	37*
O=C(OCc1ccco1)c1ccc2c(c1)N(Cc1ccc([N+](=O)[O-])cc1)C(=O)c1ccccc1S2	.	.	0%	.	9%	.
O=C(CCSc1ccccc1)Nc1ccccc1C(=O)N1CCCC1	1%	-6	4%	2%	10%	5
Cc1ccc(C2=Nc3ccccc3N(CC(=O)Nc3ccccc3F)C(=O)C2)cc1C	.	.	2%	.	3%	.
Cc1c(N/C=C/C(=O)c2cccs2)c(=O)n(-c2ccccc2)n1C	-9%	-10	-2%	-5%	45µM*	-2
CCCCC/C=C\C/C=C\C/C=C\CCCCCCC(=O)NCCCC(=O)O	6%	.	.	.	.	.
CC1=NN(c2ccccc2)C(=O)/C1=C\N(O)c1ccccc1	-21%	38	-8%	0%	-3%	13*
O=C(CSc1nnc2ccccn12)Nc1ccc2c(c1)OCCO2	3%	130*	1%	1%	11%	26*
O=C(Nc1cccc2c1CCCC2)c1cccc(F)c1	3%	-5	0%	-1%	-2%	-3
CN1c2c(nc(N)[nH]c2=O)NCC1CNc1ccc(C(=O)NC(CCC(=O)O)C(=O)O)cc1 (stereo not drawn)	.	.	6%	.	.	.
Cc1csc(NC(=O)CSc2nccn2C)n1	?	30	0%	0%	-1%	29*
COc1ccc(OCCCSc2ncccn2)cc1	-4%	104*	-8%	-2%	3%	39*
SMILES	Giardia FBPA inh	Shiga inhibitor	TbPYK inhibitor	LmPK inh	Sm TGR inh	Cycloheximide cs
COc1ccc([C@H]2N[C@]3(CCCN(Cc4ccc(C)cc4)C3=O)[C@H]3C(=O)N(Cc4ccccc4)C(=O)[C@@H]23)cc1	.	.	-3%	.	.	.
O=C(N/N=C/c1c[nH]c2ccccc12)c1ccn(Cc2ccc(Cl)cc2Cl)n1	-1%	10	0%	1%	0%	8
CC(C)Oc1ccc(C(=O)NC(=S)N2CCOCC2)cc1	?	45*	-16%	2%	7%	32*
Oc1ccc(N=Nc2n[nH]c(-c3ccc(Cl)cc3)n2)cc1	4%	82*	-1%	3%	9%	23*
CCC(=O)O[C@@H]1CC(=O)O[C@H](C)CC=CC=C[C@@H](O)[C@H](C)C[C@H](CC=O)[C@H](O[C@H]2O[C@H](C)[C@@H](O[C@H]3C[C@@](C)(O)[C@@H](OC(=O)CC)[C@H](C)O3)[C@H](N(C)C)[C@H]2O)[C@H]1OC	-3%	-7	.	2%	25µM*	-7
FC(F)(F)c1cccc(N2CCc3cn[nH]c32)c1	-6%	32*	2%	-1%	13%	23*
C[N+](C)(C)CCOP(=O)(O)OP(=O)([O-])OCC1OC(n2ccc(N)nc2=O)[C@H](O)[C@@H]1O (stereo partly drawn)	.	.	1%	.	.	.
COc1ccc(NC(=O)c2c(NCc3cccc(OC)c3)sc3c2CCCC3)cc1	.	.	-21%	.	-33%	.
O=C(CCCl)Nc1cccc2cccnc12	.	36	.	.	.	48*
O=C(O)C1C2C=CC(O2)C1C(=O)NCc1ccc2c(c1)OCO2 (stereo not drawn)	11%	-4	1%	0%	?	-3
O=C(NCCSSCCNC(=O)c1ccccc1)c1ccccc1	.	.	2%	.	.	.
CS(=O)(=O)c1ccc(Sc2nc3ccccc3s2)c([N+](=O)[O-])c1	4%	-6	4%	3%	?	9
CCC12CN3CC(C)(CN(C1)C3c1ccc(O)cc1O)C2=O (stereo not drawn)	.	.	3%	.	0%	.
Cc1nc(NC(N)=S)sc1C(=O)Nc1ccccc1	?	-2	-5%	-2%	-3%	1
CCOC(=O)c1sc(=S)n(C)c1NC(=O)c1ccccc1	8%	13	-21%	-2%	8%	-3
CN(C(=O)c1ccc(COc2ccccc2Cl)o1)c1ccccc1	-3%	17	3%	2%	?	15
Cc1[nH]n(-c2nc(-c3ccccc3)cc(=O)[nH]2)c(=O)c1CCO	?	-12	-12%	-10%	-2%	-5
COc1ccc(C(=O)/C=C/c2ccccc2)c(OC)c1	-15%	54*	-1%	-9%	7%	32*
CCN(CC)CC#CCOC(=O)[C@@](O)(c1ccccc1)C1CCCCC1	3%[21.7 µM]	.	10%	.	.	.
Cc1coc2c1c(C)cc1oc(=O)c(CC(=O)NCCCCCC(=O)O)c(C)c12	12%	-5	1%	-4%	-14%	-2
O=C(CCNS(=O)(=O)c1c(Cl)cccc1Cl)OCC(=O)c1ccccc1F	-2%	+	-4%	0%	-13%	11
CCCNC(=O)c1ccc(-c2nc(CS(=O)(=O)c3ccc(C)cc3)c(C)o2)cc1	.	.	-1%	.	40µM*	.
Cc1cccc(CNc2ncncc2-c2ccccc2Cl)c1	6%	.	.	.	.	.
O=C(O)/C=C/C(=O)Nc1ccccc1C(=O)OCC(=O)c1ccc2c(c1)OCCO2	4%	75*	-6%	-22%	48%	25*
